From PubChem BioAssay AID1233 (SRMLSC, 2008)
Measured potencies and affinities stand elsewhere. Active and inactive are the calls of the source.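 Rule for the calls: active = a dose-response curve fit returns a half-maximal inhibitory concentration, extrapolated values included; inactive = the fit returns no such concentration.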

Biological target: HMG-CoA reductase [Enterococcus faecalis] (UniProt Q9FD70)
Experiment: class II HMG-CoA reductase inhibition potency – biochemical, Enterococcus faecalis, confirmation (AID 1233)
Details: purified E. faecalis HMGR, NADPH absorbance 340 nm kinetics; series mostly up to 100 µM

outcome, inactive:
CC1CCN(c2cc(N)c(Cl)cc2[N+](=O)[O-])CC1
Cc1cccc(N/N=C(\C#N)S(=O)(=O)C(C)(C)C)c1
Cc1ccc(C(C(=O)NC(C)(C)C)N(Cc2ccc3c(c2)OCO3)C(=O)c2ccc(CN3CCOCC3)o2)o1 (configuration not stated)
COC(=O)c1ccc(C(NC(=O)OCc2ccccc2)/C(C)=C/[C@@H](C)C(=O)NCc2ccc(-c3ccccc3)cc2)cc1 (some centres not stated)
Cc1ccsc1C(=O)C1CCCN(Cc2cc(F)ccc2-n2cccn2)C1 (configuration not stated)
COc1ccc(CN2CCN(CCC(C)C)C(CCO)C2)cc1Cn1cccn1 (configuration not stated)
Cc1ccc(NC(=O)c2ccc3nc[nH]c3c2)c(O)c1
CN(C)CCNC(=O)c1ccc(COc2ccc(Cl)cc2Cl)cc1
C/C(CC(=O)NC1CCCCC1)=N\NC(=O)COc1ccc(C)cc1Br
CN(Cc1ccccc1)c1nc(N)nc(Cl)c1C=O
N#CCCCn1c(=O)oc2ccccc21
O=C(CSCc1ccc(Cl)cc1)NCC1CCCO1 (configuration not stated)
Cc1[nH]nc2c1C(CCc1ccccc1)C(C#N)=C(N)O2 (configuration not stated)
COc1ccc(-c2csc(N(CC3CCCO3)C(=O)c3ccco3)n2)cc1 (configuration not stated)
CCCC(=O)Nc1sc(C(=O)Nc2cccc(N)c2)c(C)c1C(=O)OC
COCCCNC(=O)CCCC(=O)NCCCOC
N#CC(=C1CCCC1)c1nc(-c2ccc(Cl)cc2)cs1
COc1ccc(Cn2c(=O)sc3ccccc3c2=O)cc1
O=C(O)c1cc(CN2CCOCC2)oc1-c1ccccc1
O=C(c1cc([N+](=O)[O-])ccc1N1CCCCC1)N1CCc2ccccc21
COc1ccc(/C=C/C(=O)NCCNC(=O)c2ccccc2)cc1OC
Cc1csc(NC(=O)c2cnccn2)n1
O=C(CNC(=O)c1ccccc1)N/N=C/c1cccs1
Cc1ccc(S(=O)(=O)ON2C(=O)c3ccccc3C2=O)c(C)c1
CC(=O)Nc1ccc(S(=O)(=O)N2CCCC2C(=O)O)cc1 (configuration not stated)
S=c1[nH]c2cc(Cl)ccc2s1
Cc1ccc(NC(=O)c2cc(S(=O)(=O)NCCC3=CCCCC3)ccc2F)cc1
CC(C)NC(=O)c1ccccc1NC(=O)C(C)Oc1ccccc1 (configuration not stated)
NNc1nc2c(Cl)ccc(Cl)c2s1
CC(=O)c1ccc(NC(=O)c2ccc(NC(=O)CCS(=O)(=O)c3cccs3)cc2)cc1
COc1cccc(C2NC(=O)NC(O)(C(F)(F)F)C2C(=O)c2cccnc2)c1OC (configuration not stated)
COc1ccc(CCNC(=O)c2ccccc2Cl)cc1OC
S=C(NCc1ccccc1)N1CCN(c2cccc(Cl)c2)CC1
COc1cccc(C(=O)CN2C3=NCCCN3c3ccccc32)c1
Cc1ccc(NC2=C(N3CCOCC3)C(=O)c3ccccc3C2=O)cc1
COC(=O)CSc1ncc(C#N)c(N)n1
O=C(Cc1ccc2c(c1)CCCC2)Nc1ccccc1Cl
